The subject of test [1] is Vero E6 infected with SARS-CoV-2. Put plainly: morphology score (similarity to uninfected cells); higher = more like uninfected cells. The following applies: 24 h.
The test system is the same in test [2]. Put plainly: SARS-CoV-2 infection rate relative to infected DMSO; higher = more infection, active = 60 or less. The following applies: 24 h.

Molecules are shown by their SMILES.

In test [1], `O=C(Cn1ccnc1[N+](=O)[O-])NCCO` [etanidazole] (10 µM) yielded a morphology score of 0.0673. The SARS-CoV-2 infection rate in test [2] is 94.5% (inactive).

On to `N[C@H]1CCN(O)C1=O` (10 µM), for which the morphology score in test [1] stood at 0.0281. In test [2], the SARS-CoV-2 infection rate was 99.2% (inactive).

`CC(C)c1cccc2c1OC(C(C)C)C(=S)N2CC(=O)O` (configuration not stated) (10 µM) yielded a morphology score in test [1] of 0.0177. In addition, the SARS-CoV-2 infection rate in test [2] was 102% (inactive).

As for `Cc1ccc(N(CC2=NCCN2)c2cccc(O)c2)cc1` [phentolamine] (10 µM), in test [1], the morphology score was -0.00261. Moreover, the SARS-CoV-2 infection rate in test [2] is 98% (inactive).

`CN1CCN(c2ccc(-c3cccc(CN4CCOCC4)c3)cc2NC(=O)c2c[nH]c(=O)cc2C(F)(F)F)CC1` (10 µM) returned a morphology score in test [1] of 0.0309. In addition, in test [2], the SARS-CoV-2 infection rate was 115% (inactive).

The molecule `CCCCCNC(=N)N/N=C/c1c[nH]c2ccc(OC)cc12` [tegaserod] (10 µM) yielded a morphology score in test [1] of 0.0727. Besides, the SARS-CoV-2 infection rate in test [2] is 100% (inactive).

Molecule `OC(CCCN1CCN(c2ncc(F)cn2)CC1)c1ccc(F)cc1` (configuration not stated) (10 µM) registered a morphology score in test [1] of 0.0906. Moreover, the SARS-CoV-2 infection rate in test [2] is 108% (inactive).

Take `COc1cc(-n2c(=S)[nH]c3ccccc3c2=O)c(Cl)cc1Cl` [mdivi-1] (10 µM): in test [1], the morphology score is -0.0304. In test [2], the SARS-CoV-2 infection rate was 112% (inactive).

As to `CCCCC1C(=O)N(c2ccccc2)N(c2ccccc2)C1=O` [phenylbutazone] (10 µM), in test [1], the morphology score came out at 0.209. The SARS-CoV-2 infection rate in test [2] was 97.5% (inactive).

For `CO[C@@H]1[C@H](N(C)C(=O)c2ccccc2)C[C@H]2O[C@]1(C)n1c3ccccc3c3c4c(c5c6ccccc6n2c5c31)C(=O)NC4` [midostaurin] (10 µM), the morphology score in test [1] is -0.108. Moreover, the SARS-CoV-2 infection rate in test [2] is 110% (inactive).

Consider `CN(C)CCCOc1nn(Cc2ccccc2)c2ccccc12` [benzydamine] (10 µM), for which, in test [1], the morphology score worked out at 0.4. Also, the SARS-CoV-2 infection rate in test [2] was 70.5% (inactive).

For the origin of these results see the supplement of paper PMC13380429.
